PubChem BioAssay (Tox21)
Records with an inconclusive call do not appear. A call without a number means that no potency is given here. A number with no mark means an inactive call. Active and inactive are the calls of the source. Calls follow the shape of the dose curve; as a rule, active = well fitted curve in the direction sought with a large enough effect in the repeat runs; inconclusive = weak or mixed curves; inactive = no such curve, though single readings can be large; an effect the other way counts as inactive or inconclusive.

What was measured:
[1] = qHTS assay to identify small molecule agonists of the RXR signaling pathway - cell viability counter screen (AID 1159529); also: nearly all actives have a fitted effect of over 50% in size; also: potency is read from the fitted curve at half-maximal effect;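 as to activity change, negative = cytotoxicity: HEK 293T cells carrying an RXR-alpha UAS beta-lactamase reporter; series mostly up to about 77 µM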
Procedure, shortened: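 HEK 293T RXRa-bla cells, 2% CS-FBS; 5 h settle; cpd 16 h 37 C, 5% CO2; CellTiter-Glo 30 min RT, luminescence. Tetraoctyl ammonium bromide as positive control.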

[2] = qHTS assay to identify small molecule antagonists of the retinoid acid receptor (RAR) signaling pathway - cell viability counter screen (AID 1159551); also: nearly all actives have a fitted effect of over 35% in size
Procedure, shortened: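 ATP-based viability, C3RL4 cells, 6 h at 37 C with 1 uM final retinol co-added after compound; luminescence read 30 min post CellTiter-Glo, RT.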

[3] = qHTS assay to identify small molecule antagonists of the retinoic acid receptor (RAR) signaling pathway (AID 1159552; also: nearly all actives have a fitted effect of over 50% in size; also: potency is read from the fitted curve at half-maximal effect)
Procedure, shortened: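 Cells of the C3RL4 line were seeded, incubated overnight, then dosed with compounds in DMSO followed immediately by retinol (1 uM final). Six hours later luciferase detection reagent went in; signal was measured after 30 min at RT.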

| Compound | Potency [1] | Potency [2] | Potency [3] | activity change, negative = cytotoxicity [1] | activity change, negative = cytotoxicity [2] | activity, negative = inhibition [3] |
| --- | --- | --- | --- | --- | --- | --- |
| CCN(CC)C(=O)/C(C#N)=C/c1cc(O)c(O)c([N+](=O)[O-])c1 | inactive | inactive | inactive |  |  |  |
| FC(F)(F)C(F)(F)C(F)(F)C(F)(F)CCI | inactive | inactive | inactive |  |  |  |
| COc1ccc(CCN(C)CCCN2CCc3cc(OC)c(OC)cc3CC2=O)cc1OC | inactive | inactive | inactive |  |  |  |
| CN1CCCN(C(c2ccccc2)c2ccc(Cl)cc2)CC1 (stereo unspecified) | 7.56 µM (active) | inactive | 23.7 µM (active) |  |  |  |
| O=C(c1ccccc1)C1CCC1 | inactive | inactive | inactive |  |  |  |
| CC[C@H]1OC(=O)[C@H](C)[C@@H](O[C@H]2C[C@@](C)(OC)[C@@H](O)[C@H](C)O2)[C@H](C)[C@@H](O[C@@H]2O[C@H](C)C[C@H](N(C)C)[C@H]2O)[C@](C)(O)C[C@@H](C)C(=O)[C@H](C)[C@@H](O)[C@]1(C)O | inactive | inactive | inactive |  |  |  |
| CC(=O)NCCO | inactive | inactive | inactive |  |  |  |
| O=C(O)c1ccc(O)cc1O | inactive | inactive | inactive |  |  |  |
| O=C(NS(=O)(=O)/C=C/c1ccccc1)c1ccc(F)cc1Cl | inactive | inactive | inactive |  |  |  |
| Oc1cccc2[nH]ccc12 | inactive | inactive | inactive |  |  |  |
| C1CCCCC1 | inactive | inactive | inactive |  |  |  |
| CCOC(=O)C(C)O (stereo unspecified) | inactive | inactive | inactive |  |  |  |
| BrC(Br)C(Br)Br | inactive | inactive | inactive |  |  |  |
| CC1CCC(C(C)CS)CC1S (stereo unspecified) | inactive | inactive | inactive |  |  |  |
| CC(CN(CCN(CC(C)OCCO)CC(C)OCCO)CC(C)OCCO)OCCO (stereo unspecified) | inactive | inactive | inactive |  |  |  |
| CCCCCCCCCCCCCCN(C)C |  |  |  | 0.892% [at 15.8 µM] | 0.962% [at 19 µM] | -4.35% [at 19 µM] |
| Cc1ccc2c(c1)CCCN2 | inactive | inactive | inactive |  |  |  |
| CCN(CC)C(=O)N1CCN(C)CC1 | inactive | inactive | inactive |  |  |  |
| Cc1ccc2c(c1[N+](=O)[O-])C(=O)c1ccccc1C2=O | inactive | inactive | inactive |  |  |  |
| CC(C)c1ccc(C(=O)N=C(N)N)cc1S(C)(=O)=O | inactive | inactive | inactive |  |  |  |
| C=C(C)c1ccccc1 | inactive | inactive | inactive |  |  |  |
| CCN(CC)CCOC(=O)C(c1ccccc1)c1ccccc1 | inactive | inactive | inactive |  |  |  |
